Compound activity (PubChem BioAssay)
HCMV antiviral: qHTS Assay for inhibitors of the human cytomegalovirus (HCMV) | AID 1259415, 2018 | hit rate 4.5% among 410,000 | activity change, negative = inhibition, % at 57.5 µM | HFF cells, HCMV-luciferase reporter, 72 h; stronger effect = lower value; in the data active = activity change below about -60%; inconclusive = no clear call, values can overlap the other calls; inactive = above about -39%
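Cell-based, HFFs, 1000 cells/well, 16 h 37C; cpds in DMSO + HCMV-luc, MOI 1 PFU/cell; 72 h 37C; OneGlo luminescence after 5 min RT; norm. to buffer vs Salinomycin 10uM.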
Marburg entry inh: qHTS for inhibitors of binding or entry into cells for Marburg Virus; Marburg virus pseudotyped entry inhibition, cell reporter; Potency, µM (series often up to 37.8 µM), for the others: top-dose activity change, negative = inhibition, usual class: inhibitors; AID 540276, 2011; hit rate 1.8% among 300,000; calls by dose curve; tested in HEK293 cells; note: potency is the fitted concentration of half-maximal effect
HCV inhibitor: qHTS Assay for Inhibitors of Hepatitis C Virus (HCV); Potency, µM (highest dose often 41.8 µM), inactives show top-dose activity change, negative = inhibition, hits mostly inhibitors; Huh7.5.1 HCVcc-Cre infection, luciferase reporter, 44 h; hit rate 3.4% among 340,000; note: potency is the fitted concentration of half-maximal effect
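A cell-based infection assay in which seeded cells (1,000 per well) receive test compound after 4 h, are inoculated with HCVcc-Cre at approximately 0.5 moi, and are incubated 44 h before luminescence detection.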
Pf growth 48h: Primary qHTS for delayed death inhibitors of the malarial parasite plastid, 48 hour incubation; P. falciparum luciferase growth in erythrocytes, 48 h; Potency, µM (highest dose often 28.7 µM), for the others: top-dose activity change, negative = inhibition, usual class: inhibitors; hit rate 5.9% among 310,000; AID 504832, 2011; note: potency is the fitted concentration of half-maximal effect
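Growth was read as firefly luciferase luminescence after a 48 h, 37 C, 5% CO2 exposure of compounds to reporter-bearing P. falciparum cultures (0.1% parasitemia, 2% hematocrit final) in Albumax-supplemented RPMI 1640.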
Pf growth 96h: Primary qHTS for delayed death inhibitors of the malarial parasite plastid, 96 hour incubation; P. falciparum luciferase reporter growth, 96 h; Potency, µM (top dose mostly 28.7 µM), for inactives: at the highest dose activity change, negative = inhibition, hits mostly inhibitors; hit rate 6.9% among 320,000; note: potency is the fitted concentration of half-maximal effect
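Compounds incubated with erythrocytes infected by luciferase-expressing P. falciparum (2% hematocrit, 0.05% parasitemia final) for 96 hours, 37 C in 5% CO2. Growth inhibition scored as decreased luciferase luminescence.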
LASV entry inh: qHTS for Inhibitors of binding or entry into cells for Lassa Virus | Lassa virus pseudotype entry inhibition, cell reporter | Potency, µM (titrated, usually from 37.9 µM), without a hit: at the highest dose activity change, negative = inhibition, hits mostly inhibitors | hit rate 1.2% among 300,000 | AID 540256, 2011; calls by dose curve; tested in HEK293 cells; note: potency is the fitted concentration of half-maximal effect; nearly all actives have a fitted effect of over 50% in size
Numbers without * were called inactive; ! = not active in a repeat; [ ] = another dose, or the depositor's remark. An excerpt weighted towards active compounds, which were near 14% of everything screened. Unless noted, calls come from the whole dose curve; as a rule, active = well fitted inhibition curve with a large enough effect; inconclusive = small, poorly fitted or top-dose-only effect, or another doubt; inactive = no such curve, though single readings can be large or run the other way. % is set by controls: 0 for no effect and ±100 for the full control effect.

COC(=O)c1ccc2c(=O)n(CCCCCC(=O)N3CCN(c4ccc(Cl)cc4)CC3)c(=O)[nH]c2c1 was read as HCMV antiviral 71 and LASV entry inh -2%[46.1 µM].
For OCCC1CN(Cc2ccc3nsnc3c2)CCN1CCc1ccccc1 (stereo not drawn) the results were HCMV antiviral 71, Marburg entry inh -23%[46.1 µM], HCV inhibitor -11%, Pf growth 48h -5%, Pf growth 96h 12µM* and LASV entry inh 1%.
For CCN(CCN(C)C)C(=O)C1CCN(S(=O)(=O)c2c(C)noc2/C=C/c2ccccc2F)CC1 the results were HCMV antiviral -99*!, HCV inhibitor inconclusive, Pf growth 48h 9.3µM*, Pf growth 96h -14% and LASV entry inh inconclusive.
CCC(C(=O)NCc1ccccc1Cl)n1nc(C)c2sc3ccccc3c2c1=O (stereo not drawn) was read as HCMV antiviral 11, Marburg entry inh 5%[46.1 µM] and LASV entry inh -8%[46.1 µM].
For Cc1cc(C)cc(Oc2nc(-c3ccccc3)cc(C)c2S(C)(=O)=O)c1 the results were HCMV antiviral 14, Marburg entry inh -22%, HCV inhibitor inconclusive, Pf growth 96h inconclusive and LASV entry inh inconclusive.
For CCCCN1C(=O)C(CC(=O)NCc2ccco2)CC(C(=O)N2CCOCC2)=C1C (stereo not drawn) the results were HCMV antiviral 19.
For CN(C)S(=O)(=O)c1ccc(N2CCCC2)c(C(=O)OCC(=O)N2CCN(c3ccccc3)CC2)c1 the results were HCMV antiviral 11, Marburg entry inh -12%, HCV inhibitor -3%, Pf growth 48h 15µM*, Pf growth 96h 13% and LASV entry inh inconclusive.
Screening Cc1ccc(-c2ccc(C(=O)Nc3ccccc3)o2)c2ccccc12 returned HCMV antiviral -5, Marburg entry inh -19%, HCV inhibitor inconclusive, Pf growth 48h -9%, Pf growth 96h inconclusive and LASV entry inh inconclusive.
Screening COc1cc2c(-c3ccc4cc[nH]c4c3)c(-c3ccc(C#N)cc3)oc(=O)c2cc1OC returned HCMV antiviral -30, HCV inhibitor 11µM*, Pf growth 48h 9.3µM* and Pf growth 96h inconclusive.
`CCOCCCNC(=O)c1cc2c(-c3ccc(OC)c(OC)c3)nn(C)c2s1` gave HCMV antiviral 8, Marburg entry inh -28%[46.1 µM] and LASV entry inh -29%[46.1 µM].
Screening Cc1cc(C)cc(Oc2c(C(F)(F)F)oc3c(CN4CCCC(C)C4)c(O)ccc3c2=O)c1 (stereo not drawn) returned HCMV antiviral 19, Marburg entry inh -5%[46.1 µM] and LASV entry inh 1%[46.1 µM].
Screening Cc1cccc(NC(=S)N(CCN2CCOCC2)Cc2ccccc2F)c1 returned HCMV antiviral 61, Marburg entry inh -10%[46.1 µM], HCV inhibitor -30%, Pf growth 48h inconclusive, Pf growth 96h inconclusive and LASV entry inh inconclusive.
Screening COc1cccc(CN(C)C(=O)c2ccccc2SCC(=O)N2CCCC2)c1 returned HCMV antiviral -32, Marburg entry inh -4%, HCV inhibitor -4%, Pf growth 48h 3%, Pf growth 96h 2% and LASV entry inh inconclusive.
For COc1cc(NC(=S)NC(=O)c2cc(C)cc(C)c2)ccc1NC(=O)c1cccs1 the results were HCMV antiviral -29, Marburg entry inh inconclusive, HCV inhibitor inconclusive, Pf growth 48h inconclusive, Pf growth 96h 2.9µM* and LASV entry inh -16%.
`CC(=O)Oc1ccccc1C(=O)Oc1ccc(/C=N/n2cnnc2)cc1` gave HCMV antiviral -4, Marburg entry inh 5%, HCV inhibitor 14%, Pf growth 48h 12%, Pf growth 96h 8.3µM* and LASV entry inh 0%.
O=C(c1ccc2c3c(cccc13)CC2)C1CCCN(Cc2ncc[nH]2)C1 (stereo not drawn) was read as HCMV antiviral -4, Marburg entry inh -20%[46.1 µM], HCV inhibitor -21%, Pf growth 48h inconclusive, Pf growth 96h 17% and LASV entry inh inconclusive.
For Cc1ccc(OC(=O)N(C)C[C@H]2OCc3cn(nn3)CCCC(=O)N([C@H](C)CO)C[C@@H]2C)cc1 the results were HCMV antiviral -14.
`CN(CC1CCCO1)S(=O)(=O)c1ccc(C(=O)Nc2nc(-c3ccccn3)cs2)cc1` (stereo not drawn) gave Marburg entry inh inconclusive, HCV inhibitor 4.5µM*, Pf growth 48h 12µM*, Pf growth 96h 3.3µM* and LASV entry inh inconclusive.
C#CCN(C[C@H]1[C@H](OC(=O)NCC2CCCCC2)[C@H](OC(=O)NCC2CCCCC2)C[C@@H](C(=O)OC)[C@H]1C(=O)OC)S(=O)(=O)c1ccc(C)cc1 was read as HCMV antiviral -8.
For Cc1ccc(S(=O)(=O)N2CCN(C(=O)c3ccc(N4CCCC4)c([N+](=O)[O-])c3)CC2)cc1 the results were HCMV antiviral -5, Marburg entry inh -18%, HCV inhibitor -24%, Pf growth 48h inconclusive, Pf growth 96h 8.3µM* and LASV entry inh -3%.
For CCOC(=O)c1cnc(SCC(=O)Nc2cc(OC)ccc2OC)nc1N the results were HCMV antiviral 7, Marburg entry inh inconclusive, HCV inhibitor 6.3µM*, Pf growth 48h -11% and LASV entry inh 8%.
Screening CNC(=O)COC(=O)c1c2c(nc3ccccc13)CCC2 returned HCMV antiviral -13, HCV inhibitor 5%, Pf growth 48h 13µM* and Pf growth 96h inconclusive.
Screening C[C@H]1CN=C2N(CCNC(=O)CCC3CCCCC3)[C@H](Cc3ccc(O)cc3)CN21 returned HCMV antiviral 3, HCV inhibitor 0%, Pf growth 48h 5% and Pf growth 96h 12µM*.
`COC(=O)[C@]12OC[C@]34C([C@@H](O)[C@@H]1O)[C@]1(C)CC(=O)C(O)=C(C)[C@@H]1C[C@H]3OC(=O)[C@H](O)[C@@H]24` (stereo partly drawn) gave HCMV antiviral inconclusive, HCV inhibitor inconclusive, Pf growth 48h 1µM* and Pf growth 96h 1µM*.
`COc1cc(OC)cc(C(=O)NCCc2csc(-c3cccc(C)c3)n2)c1` gave HCMV antiviral inconclusive and LASV entry inh -13%[46.1 µM].
For Cc1ccc(SC(C)C(=O)N2CCN(c3ccccc3)CC2)cc1 (stereo not drawn) the results were HCMV antiviral 75, Marburg entry inh 6%[46.1 µM], HCV inhibitor 19%, Pf growth 48h 27%, Pf growth 96h 8.3µM* and LASV entry inh -21%[46.1 µM].
For CNc1nc2c(c(=O)n(C)c(=O)n2C)n1Cc1ccccc1 the results were HCMV antiviral -65*, Marburg entry inh inconclusive, HCV inhibitor inconclusive, Pf growth 48h 7%, Pf growth 96h 8% and LASV entry inh -16%.
Screening COc1cc(NC(=O)c2cc3ccccc3cc2OC)ccc1NC(=O)c1cccs1 returned HCV inhibitor 3.2µM*, Pf growth 48h -4% and Pf growth 96h 1%.
